Results: PubChem BioAssay (NCI)
The panel holds about 83,000 compounds, 20% with a hit somewhere; the sample as a whole holds those more often.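 Compound tested at a single concentration for 48 hours in 96-well plates; a percent growth value below 10 was scored as active.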 Calls of active or inactive are those of the source.

How the values were obtained:
Experiment in all cases: NCI-60 one-dose screen, 48 h (100 = growth as untreated, 0 = no growth, -100 = all killed)
Conditions in all cases: 10 µM unless noted
[1] = test system: NCI-H23 lung
[2] = test system: NCI-H226 lung
[3] = test system: NCI-H322M lung
[4] = test system: HOP-62 NSCLC
[5] = test system: NCI-H460 lung
[6] = test system: HOP-92 NSCLC
[7] = test system: NCI-H522 lung
[8] = test system: A549/ATCC NSCLC
[9] = test system: 786-0 renal
[10] = test system: COLO 205 colon

Measured: growth

N#Cc1c(-c2ccc(Cl)cc2)nc2n[nH]c(-c3ccc(Cl)cc3)c2c1-c1cccs1
inactive: [1] 62.7% | [2] 54.1% | [3] 76.8% | [4] 62.8% | [5] 51.1% | [6] 15.7% | [7] 54.4% | [8] 54.9% | [9] 67.5% | [10] 53.2%

COc1ccc(CCC2c3c(cc4c(c3OC)OCO4)CCN2C)cc1 (stereo not given)
active: [1] -48.6% | [2] -59.3% | [3] 0.952% | [4] -30.2% | [5] -89.7% | [6] -30% | [7] -81% | [8] 9.85% | [9] -67.1% | [10] -73.1%

CCC(C)(C)c1ccc(OCCCCCCN2CCN(c3ccncc3)CC2)cc1
active: [1] 1.24% | [5] -29.7% | [6] -27.8% | [7] 8.93% | [9] -79% | [10] -84.4%
inactive: [2] 35.6% | [3] 47.6% | [4] 35.1% | [8] 32.8%

CC(C)c1sc(NC(=O)c2cc(NC(=O)c3cc(NC(=O)c4nccn4C)cn3C)cn2C)nc1C(=O)NCCCN(C)C
active: [6] -0.363%
inactive: [1] 75.3% | [2] 71.2% | [3] 95.6% | [4] 80.1% | [5] 118% | [7] 38.3% | [8] 106% | [9] 104% | [10] 69.1%

O=C(N/N=C/c1ccc(-c2ccc(O)cc2)o1)c1[nH]c2ccc(Br)cc2c1-c1ccccc1
active: [1] 5.82% | [4] -11.3% | [5] -11.3% | [6] -40.7% | [7] -45.9% | [9] -16.7% | [10] -54.5%
inactive: [2] 10.6% | [3] 17.4% | [8] 11.2%

O=C(Nc1ccc(C(F)(F)F)cc1)Nc1ccc2oc(=O)ccc2c1
active: [1] 3.56% | [6] -5.11% | [7] -10.4% | [10] -26.4%
inactive: [2] 26.6% | [3] 41.1% | [4] 50.1% | [5] 15.9% | [8] 14.1% | [9] 53.8%

Cc1ccc(-n2c(-c3cc4ccccc4nc3Cl)noc2=O)cc1
inactive: [1] 87.7% | [2] 77.7% | [3] 92.5% | [4] 65.1% | [5] 90.6% | [6] 70.6% | [7] 62.7% | [8] 85.7% | [9] 91.3% | [10] 103%

COc1cc2c(c(OC)c1OC)C(=O)CC(c1cccc(NC(=O)c3cc(NC(=O)[C@@H](N)CO)ccc3C)c1)O2 (stereo not given in full)
inactive: [1] 112% | [2] 103% | [3] 108% | [4] 108% | [5] 123% | [6] 114% | [7] 93% | [8] 102% | [9] 107% | [10] 131%

CC1(c2cc3cc(Cl)ccc3oc2=O)NC(=O)c2c(/C=C/C(=O)OC3CC4CCC3(C)C4(C)C)cccc2N1 (stereo not given)
inactive: [1] 63.4% | [2] 67% | [3] 70.5% | [4] 71.5% | [5] 67.2% | [6] 40.8% | [7] 36.8% | [8] 41.7% | [9] 69.9% | [10] 48.8%

CCOC(=O)C1=C(N)N(c2ccccc2)C2=C(C(=O)CC(C)(C)C2)C1c1cccc(Cl)c1Cl (stereo not given)
inactive: [1] 69.7% | [2] 40.3% | [3] 77.8% | [4] 40.8% | [5] 61% | [7] 74.9% | [8] 60.6% | [9] 67.7% | [10] 80.6%
active: [6] -0.828%

Cc1cc2nc3c4ccccc4n(CCCN(C)C)c3nc2cc1C
active: [1] -53.4% | [2] 4.65% | [3] -22.6% | [4] -0.831% | [5] -25.7% | [6] -18.2% | [7] -58.7% | [8] 6.71% | [9] 3.7% | [10] -86.3%

CCCCSc1nc(NCCc2c[nH]c3ccccc23)c(C#N)c(-c2ccc(OC)cc2)n1
inactive: [1] 48.3% | [2] 60.9% | [3] 87.4% | [4] 57% | [5] 33.4% | [6] 47.3% | [7] 57.7% | [8] 61.3% | [9] 54.8% | [10] 74.6%

COc1cc2oc(-c3cccc(C(=O)Nc4ccc(Cl)cc4)c3)cc(=O)c2c(OCCNC(=O)[C@@H](N)CCC(=O)O)c1OC
inactive: [1] 88.2% | [2] 86.6% | [3] 79.8% | [4] 81.9% | [5] 63.2% | [6] 63% | [7] 82.8% | [8] 103% | [9] 60.6% | [10] 70.6%

O=C1Nc2ccc([N+](=O)[O-])cc2C1=Nc1ccccc1
inactive: [1] 106% | [2] 102% | [3] 96.1% | [4] 114% | [5] 109% | [6] 118% | [7] 110% | [8] 130% | [9] 102% | [10] 108%

Cc1cc(C)n(-c2ccc3nnc(-c4ccccc4)n3n2)n1
inactive: [1] 94.1% | [2] 105% | [3] 110% | [4] 122% | [5] 104% | [6] 85.2% | [7] 74.7% | [8] 99.6% | [9] 93.9% | [10] 115%

N#Cc1ccc(/C=N/NC(=O)c2[nH]c3ccc(Br)cc3c2-c2ccccc2)o1
inactive: [2] 22.9% | [3] 41.3% | [4] 16.6% | [8] 12.7%
active: [1] 3.75% | [5] 1.47% | [6] -2.77% | [7] -36.4% | [9] -1.06% | [10] -25.2%

O=C(N=Nc1c(O)[nH]c2ccc([N+](=O)[O-])cc12)c1ccc2nc(-c3ccccc3)[nH]c2c1
inactive: [1] 64.7% | [2] 60.1% | [3] 104% | [4] 100% | [5] 100% | [6] 30.8% | [7] 17.8% | [8] 106% | [9] 91.4% | [10] 28.4%

COc1ccc(N2N=C(c3ccc4c(c3)OCO4)CC2c2cccc(NC(=O)CCNS(=O)(=O)c3ccc(Cl)cc3)c2)cc1 (stereo not given)
inactive: [1] 32.6% | [2] 30.8% | [3] 51.8% | [4] 50.2% | [5] 22.3% | [6] 32% | [8] 33.4% | [9] 43% | [10] 29.2%
active: [7] -80.7%

COc1ccc2[nH]cc(-c3nnc(N)nc3-c3c[nH]c4ncc(Br)cc34)c2c1
inactive: [1] 92.2% | [2] 73.1% | [3] 81.3% | [4] 75.8% | [5] 80.1% | [6] 106% | [7] 84.2% | [8] 98.2% | [9] 74.8% | [10] 132%

CC(=O)Nc1ccc(-n2cnc3ccc(-c4ccc(O)cc4)cc32)cc1
inactive: [1] 41.3% | [2] 52.5% | [3] 44% | [4] 53% | [5] 38.7% | [6] 66% | [7] 54% | [8] 44% | [9] 48.5% | [10] 123%

COc1cc(/C=C/C(=O)c2ccc(C)cc2)ccc1Oc1nc(Nc2ccc(F)cc2)nc(N(C)C)n1
inactive: [1] 39% | [2] 61.9% | [3] 74.1% | [4] 86.4% | [5] 34.4% | [6] 52.7% | [7] 44.8% | [8] 60% | [9] 37.5% | [10] 86.8%

O=C1C(=Nc2ccc(F)c(Cl)c2)c2cccc3cccc1c23
inactive: [1] 90.9% | [2] 91.9% | [3] 85.2% | [4] 81.2% | [5] 78% | [6] 96.9% | [7] 104% | [8] 89.6% | [9] 91.8% | [10] 94%

CC1(C)CC[C@]2(C(=O)Nc3ccc(Br)cc3)CC[C@]3(C)C(=CCC4[C@@]5(C)C[C@@H](O)[C@H](O)[C@@](C)(CO)C5CC[C@]43C)C2C1 (stereo not given in full)
inactive: [3] 54.5% | [8] 17.2%
active: [1] 9.43% | [2] -28.6% | [4] 5.6% | [5] -42.1% | [6] -53.4% | [7] -31.3% | [9] -28.2% | [10] -74.1%

COc1cc(NC(=O)c2cccc(C3CCc4c(cc(OC)c(OC)c4OC)O3)c2)cc(OC)c1OC (stereo not given)
inactive: [1] 36.9% | [2] 21.4% | [3] 39.2% | [4] 30.6% | [5] 29.1% | [6] 52.4% | [8] 19.5% | [9] 24.3%
active: [7] -9.86% | [10] 3.7%

COc1ccc2nc(Nc3cccc(NC(=O)c4ccc(CN5CCCN(C)CC5)c(C(F)(F)F)c4)c3)ccc2c1
active: [1] -71.9% | [2] -39.8% | [3] -86.4% | [4] -47.3% | [5] 8.75% | [6] -53.1% | [7] -50.7% | [8] -24.8% | [9] -73.4% | [10] -31.7%

CCCCOc1ccc(NC(=O)c2sc3nc(C)ccc3c2N)cc1
active: [1] -69.5% | [5] 7.45% | [6] -37.2% | [8] 0.0895% | [9] -78.5%
inactive: [2] 10.2% | [3] 40.3% | [4] 21.9% | [7] 17.3% | [10] 80.4%

O=C(NNc1nc2cc(C(F)(F)F)ccc2n2cccc12)c1cnccn1
active: [1] -27.5% | [2] -53.5% | [3] -13.6% | [4] -73.4% | [5] -30.3% | [6] -74% | [7] -60.2% | [8] -60.5% | [9] -99.1% | [10] -72.3%
